For assay [1], the target named is Mitogen-activated protein kinase 3 (Homo sapiens) (UniProt P27361). The following applies: at 1 µM.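 Note: values are mean percent inhibition of MAPK3.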
The target in assay [2] is SRSF protein kinase 3 (Homo sapiens) (UniProt Q9UPE1). The following applies: at 0.1 µM.
For assay [3] the target is unchanged. The following applies: at 1 µM.
Assay [4] deals with Mitogen-activated protein kinase 14 (Homo sapiens) (UniProt Q16539). The settings on record: at 0.1 µM.
Assay [5] shares this target. The settings on record: at 1 µM.
In assay [6] the target is Mitogen-activated protein kinase 11 (Homo sapiens) (UniProt Q15759). The settings on record: at 0.1 µM.
Sequence of Mitogen-activated protein kinase 11 (Homo sapiens) (Q15759 whole entry): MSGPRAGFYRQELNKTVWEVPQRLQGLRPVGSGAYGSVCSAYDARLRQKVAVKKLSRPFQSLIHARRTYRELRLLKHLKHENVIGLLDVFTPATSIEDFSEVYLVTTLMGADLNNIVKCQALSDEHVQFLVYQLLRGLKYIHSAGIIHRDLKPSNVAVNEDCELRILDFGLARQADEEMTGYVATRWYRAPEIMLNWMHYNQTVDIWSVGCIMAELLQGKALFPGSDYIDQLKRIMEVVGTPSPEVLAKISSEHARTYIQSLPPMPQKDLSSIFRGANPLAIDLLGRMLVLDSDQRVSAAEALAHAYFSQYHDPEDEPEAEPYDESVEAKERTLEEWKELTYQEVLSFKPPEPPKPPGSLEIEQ
Assay [7] shares this target. The settings on record: at 1 µM.
The target of assay [8] is T1, Mitogen-activated protein kinase 13 (Homo sapiens) (UniProt O15264).
T1 sequence (whole entry): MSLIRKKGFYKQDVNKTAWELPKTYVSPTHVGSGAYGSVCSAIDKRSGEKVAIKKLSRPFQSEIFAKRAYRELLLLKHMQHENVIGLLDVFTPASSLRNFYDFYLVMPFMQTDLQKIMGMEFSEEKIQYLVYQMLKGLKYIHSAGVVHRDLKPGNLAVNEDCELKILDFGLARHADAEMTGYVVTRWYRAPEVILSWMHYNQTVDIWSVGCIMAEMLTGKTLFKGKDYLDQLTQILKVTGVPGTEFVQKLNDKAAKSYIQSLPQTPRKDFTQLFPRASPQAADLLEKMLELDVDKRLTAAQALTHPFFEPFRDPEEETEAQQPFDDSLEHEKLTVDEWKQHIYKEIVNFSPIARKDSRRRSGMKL
The settings on record: at 0.1 µM.

For assay [9], the target named is T1, Mitogen-activated protein kinase 13 (Homo sapiens). The settings on record: at 1 µM.
Assay [10] deals with T2, Mitogen-activated protein kinase 12 (Homo sapiens) (UniProt P53778).
T2 sequence (whole entry): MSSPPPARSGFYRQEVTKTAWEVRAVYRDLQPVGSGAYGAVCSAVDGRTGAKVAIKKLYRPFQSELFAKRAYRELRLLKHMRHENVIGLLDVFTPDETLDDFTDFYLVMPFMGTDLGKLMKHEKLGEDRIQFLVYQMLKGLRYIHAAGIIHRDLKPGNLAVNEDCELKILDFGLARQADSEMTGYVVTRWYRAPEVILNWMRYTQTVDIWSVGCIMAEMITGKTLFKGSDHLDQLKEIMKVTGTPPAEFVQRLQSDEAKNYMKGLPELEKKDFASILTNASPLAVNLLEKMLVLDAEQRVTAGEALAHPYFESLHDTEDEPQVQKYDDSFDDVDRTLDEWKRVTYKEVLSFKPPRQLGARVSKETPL
The settings on record: at 0.1 µM.

Assay [11] has as its target T2, Mitogen-activated protein kinase 12 (Homo sapiens). The following applies: at 1 µM.
Assay [12] has as its target SRSF protein kinase 1 (Homo sapiens) (UniProt Q96SB4). The following applies: at 0.1 µM.
For assay [13] the target is unchanged. The following applies: at 1 µM.
The target of assay [14] is Phosphatidylinositol 4,5-bisphosphate 3-kinase catalytic subunit alpha isoform (Homo sapiens) (UniProt P42336). The following applies: at 0.1 µM.
Sequence of Phosphatidylinositol 4,5-bisphosphate 3-kinase catalytic subunit alpha isoform (Homo sapiens) (P42336 whole entry, canonical isoform): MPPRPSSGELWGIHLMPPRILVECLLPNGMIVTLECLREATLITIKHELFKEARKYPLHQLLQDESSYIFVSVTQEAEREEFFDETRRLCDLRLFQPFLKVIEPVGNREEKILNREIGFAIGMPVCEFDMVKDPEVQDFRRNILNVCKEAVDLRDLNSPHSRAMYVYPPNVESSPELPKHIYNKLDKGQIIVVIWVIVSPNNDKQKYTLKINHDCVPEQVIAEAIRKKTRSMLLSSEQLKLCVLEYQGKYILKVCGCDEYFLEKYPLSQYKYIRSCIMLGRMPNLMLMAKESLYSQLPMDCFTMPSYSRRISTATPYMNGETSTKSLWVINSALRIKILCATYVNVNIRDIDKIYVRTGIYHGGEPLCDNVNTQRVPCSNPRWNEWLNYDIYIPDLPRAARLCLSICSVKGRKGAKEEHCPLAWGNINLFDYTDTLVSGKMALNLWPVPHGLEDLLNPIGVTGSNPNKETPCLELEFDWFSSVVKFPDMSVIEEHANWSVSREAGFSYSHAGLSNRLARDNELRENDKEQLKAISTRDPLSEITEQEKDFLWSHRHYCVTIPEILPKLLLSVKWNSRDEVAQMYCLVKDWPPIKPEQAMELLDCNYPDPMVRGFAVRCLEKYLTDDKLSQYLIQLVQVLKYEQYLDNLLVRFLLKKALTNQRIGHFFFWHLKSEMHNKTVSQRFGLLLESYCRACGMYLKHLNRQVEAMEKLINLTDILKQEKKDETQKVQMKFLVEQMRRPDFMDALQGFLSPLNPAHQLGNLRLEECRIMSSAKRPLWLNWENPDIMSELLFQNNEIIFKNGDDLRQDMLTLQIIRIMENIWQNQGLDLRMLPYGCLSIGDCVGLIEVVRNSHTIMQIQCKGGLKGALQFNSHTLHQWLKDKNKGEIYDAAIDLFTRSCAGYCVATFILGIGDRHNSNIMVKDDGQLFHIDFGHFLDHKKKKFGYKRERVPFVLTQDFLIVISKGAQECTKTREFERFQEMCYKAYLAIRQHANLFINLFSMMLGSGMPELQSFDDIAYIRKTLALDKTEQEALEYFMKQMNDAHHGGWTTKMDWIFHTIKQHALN
Assay [15] shares this target. The following applies: at 1 µM.
In assay [16] the target is T3, Phosphatidylinositol 4,5-bisphosphate 3-kinase catalytic subunit delta isoform (Homo sapiens) (UniProt O00329).
T3 sequence (whole entry): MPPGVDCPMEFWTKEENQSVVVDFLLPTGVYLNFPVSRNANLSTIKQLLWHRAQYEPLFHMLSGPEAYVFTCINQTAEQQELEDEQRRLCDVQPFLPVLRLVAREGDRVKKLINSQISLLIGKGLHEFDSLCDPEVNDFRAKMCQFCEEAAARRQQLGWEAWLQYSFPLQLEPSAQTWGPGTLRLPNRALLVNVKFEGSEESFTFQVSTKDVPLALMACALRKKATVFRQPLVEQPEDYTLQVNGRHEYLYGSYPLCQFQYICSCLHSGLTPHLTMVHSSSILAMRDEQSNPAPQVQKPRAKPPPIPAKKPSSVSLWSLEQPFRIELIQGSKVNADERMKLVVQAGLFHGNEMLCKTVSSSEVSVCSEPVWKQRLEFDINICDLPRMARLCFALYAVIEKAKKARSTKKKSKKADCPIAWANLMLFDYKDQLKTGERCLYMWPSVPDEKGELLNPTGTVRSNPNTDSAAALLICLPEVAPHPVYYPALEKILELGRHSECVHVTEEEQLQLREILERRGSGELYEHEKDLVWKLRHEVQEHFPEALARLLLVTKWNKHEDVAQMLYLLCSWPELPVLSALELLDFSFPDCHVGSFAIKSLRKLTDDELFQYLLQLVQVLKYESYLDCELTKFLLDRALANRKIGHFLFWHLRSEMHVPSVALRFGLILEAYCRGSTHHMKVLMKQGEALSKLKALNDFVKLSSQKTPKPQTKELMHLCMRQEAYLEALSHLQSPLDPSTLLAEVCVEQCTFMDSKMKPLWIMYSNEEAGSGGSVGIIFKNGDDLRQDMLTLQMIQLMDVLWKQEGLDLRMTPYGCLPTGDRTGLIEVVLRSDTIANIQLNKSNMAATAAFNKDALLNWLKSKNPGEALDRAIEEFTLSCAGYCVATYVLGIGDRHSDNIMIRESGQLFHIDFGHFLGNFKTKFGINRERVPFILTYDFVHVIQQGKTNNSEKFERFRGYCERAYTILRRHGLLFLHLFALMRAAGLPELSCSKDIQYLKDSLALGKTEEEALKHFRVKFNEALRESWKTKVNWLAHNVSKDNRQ
The following applies: at 0.1 µM.

Assay [17] deals with T3, Phosphatidylinositol 4,5-bisphosphate 3-kinase catalytic subunit delta isoform (Homo sapiens). The following applies: at 1 µM.
The target in assay [18] is Phosphatidylinositol 4-kinase beta (Homo sapiens) (UniProt Q9UBF8). The settings on record: at 0.1 µM.
Sequence of Phosphatidylinositol 4-kinase beta (Homo sapiens) (Q9UBF8 2-816 limits assumed): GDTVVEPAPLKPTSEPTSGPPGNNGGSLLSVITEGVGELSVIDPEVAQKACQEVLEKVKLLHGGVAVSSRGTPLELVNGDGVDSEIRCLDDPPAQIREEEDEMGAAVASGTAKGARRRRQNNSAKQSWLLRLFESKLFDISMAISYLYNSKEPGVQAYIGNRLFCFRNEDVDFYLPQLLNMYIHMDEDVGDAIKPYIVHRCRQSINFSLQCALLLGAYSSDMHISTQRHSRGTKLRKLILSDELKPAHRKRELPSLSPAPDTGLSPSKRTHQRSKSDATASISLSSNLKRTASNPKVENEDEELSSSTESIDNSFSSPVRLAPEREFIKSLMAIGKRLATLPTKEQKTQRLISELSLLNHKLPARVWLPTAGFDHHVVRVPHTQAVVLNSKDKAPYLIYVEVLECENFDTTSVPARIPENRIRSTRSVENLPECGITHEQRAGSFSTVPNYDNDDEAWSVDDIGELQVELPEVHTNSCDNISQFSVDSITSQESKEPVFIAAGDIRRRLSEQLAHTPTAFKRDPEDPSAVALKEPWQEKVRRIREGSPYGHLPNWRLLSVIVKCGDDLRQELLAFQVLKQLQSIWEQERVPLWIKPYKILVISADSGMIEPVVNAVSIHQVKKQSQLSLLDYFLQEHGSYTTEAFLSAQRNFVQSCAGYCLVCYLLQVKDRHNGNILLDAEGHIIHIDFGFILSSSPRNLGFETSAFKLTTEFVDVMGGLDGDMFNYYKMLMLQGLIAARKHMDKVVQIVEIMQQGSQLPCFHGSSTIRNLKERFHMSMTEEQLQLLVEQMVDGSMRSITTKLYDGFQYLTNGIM
Assay [19] has the same target. The following applies: at 1 µM.
Assay [20] deals with Sphingosine kinase 1 (Homo sapiens) (UniProt Q9NYA1). The following applies: at 0.1 µM.
Sequence of Sphingosine kinase 1 (Homo sapiens) (Q9NYA1 whole entry): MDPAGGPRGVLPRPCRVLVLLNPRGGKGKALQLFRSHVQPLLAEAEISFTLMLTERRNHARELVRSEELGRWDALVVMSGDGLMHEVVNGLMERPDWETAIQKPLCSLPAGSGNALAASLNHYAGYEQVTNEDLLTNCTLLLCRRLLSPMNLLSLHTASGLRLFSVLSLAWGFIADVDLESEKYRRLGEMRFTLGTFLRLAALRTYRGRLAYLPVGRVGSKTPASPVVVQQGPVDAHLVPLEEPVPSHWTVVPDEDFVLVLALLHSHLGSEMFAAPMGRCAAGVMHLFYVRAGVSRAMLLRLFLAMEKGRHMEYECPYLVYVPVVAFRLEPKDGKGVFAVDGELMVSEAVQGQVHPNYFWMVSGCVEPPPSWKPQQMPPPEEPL

Sequence of SRSF protein kinase 1 (Homo sapiens) (Q96SB4 whole entry): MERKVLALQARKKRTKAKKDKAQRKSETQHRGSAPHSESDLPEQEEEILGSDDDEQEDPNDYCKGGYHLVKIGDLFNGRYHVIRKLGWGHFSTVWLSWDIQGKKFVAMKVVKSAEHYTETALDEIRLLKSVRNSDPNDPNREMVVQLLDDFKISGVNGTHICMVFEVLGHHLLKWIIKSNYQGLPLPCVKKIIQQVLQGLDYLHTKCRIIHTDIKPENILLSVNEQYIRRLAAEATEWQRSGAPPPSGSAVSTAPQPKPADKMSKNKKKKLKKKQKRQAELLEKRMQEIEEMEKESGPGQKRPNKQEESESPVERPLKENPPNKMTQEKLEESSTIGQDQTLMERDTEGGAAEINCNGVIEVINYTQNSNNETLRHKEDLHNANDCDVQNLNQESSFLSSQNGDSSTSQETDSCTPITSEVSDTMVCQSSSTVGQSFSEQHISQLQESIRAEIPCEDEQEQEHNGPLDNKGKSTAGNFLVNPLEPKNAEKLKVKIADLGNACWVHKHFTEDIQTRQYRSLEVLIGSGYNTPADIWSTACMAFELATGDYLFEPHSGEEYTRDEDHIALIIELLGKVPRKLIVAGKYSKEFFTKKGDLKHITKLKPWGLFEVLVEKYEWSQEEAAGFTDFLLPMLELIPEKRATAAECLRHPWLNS
Sequence of Mitogen-activated protein kinase 3 (Homo sapiens) (P27361 whole entry): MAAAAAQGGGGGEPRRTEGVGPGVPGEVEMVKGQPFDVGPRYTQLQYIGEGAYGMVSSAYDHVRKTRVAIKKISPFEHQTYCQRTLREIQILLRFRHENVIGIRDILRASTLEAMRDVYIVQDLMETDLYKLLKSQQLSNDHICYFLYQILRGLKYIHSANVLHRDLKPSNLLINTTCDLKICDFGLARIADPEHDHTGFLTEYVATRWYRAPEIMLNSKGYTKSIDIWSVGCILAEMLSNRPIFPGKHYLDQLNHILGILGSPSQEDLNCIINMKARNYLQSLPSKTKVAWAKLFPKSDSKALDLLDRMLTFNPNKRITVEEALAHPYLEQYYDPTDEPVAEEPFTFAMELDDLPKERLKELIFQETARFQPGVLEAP
Sequence of SRSF protein kinase 3 (Homo sapiens) (Q9UPE1 whole entry): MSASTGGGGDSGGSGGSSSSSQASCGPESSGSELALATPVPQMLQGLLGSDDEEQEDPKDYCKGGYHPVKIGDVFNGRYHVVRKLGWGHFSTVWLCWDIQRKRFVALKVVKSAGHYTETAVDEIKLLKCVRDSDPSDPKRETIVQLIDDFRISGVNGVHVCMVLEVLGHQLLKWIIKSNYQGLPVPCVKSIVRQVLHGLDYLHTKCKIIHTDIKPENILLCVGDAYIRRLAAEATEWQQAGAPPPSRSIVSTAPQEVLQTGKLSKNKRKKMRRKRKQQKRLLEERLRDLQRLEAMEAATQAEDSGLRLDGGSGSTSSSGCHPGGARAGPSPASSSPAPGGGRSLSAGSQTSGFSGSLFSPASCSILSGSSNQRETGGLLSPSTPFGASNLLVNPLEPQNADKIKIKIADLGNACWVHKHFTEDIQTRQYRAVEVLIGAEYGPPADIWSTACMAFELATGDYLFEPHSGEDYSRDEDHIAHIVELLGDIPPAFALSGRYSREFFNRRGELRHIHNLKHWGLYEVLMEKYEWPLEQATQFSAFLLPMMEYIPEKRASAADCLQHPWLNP
Sequence of Mitogen-activated protein kinase 14 (Homo sapiens) (Q16539 whole entry): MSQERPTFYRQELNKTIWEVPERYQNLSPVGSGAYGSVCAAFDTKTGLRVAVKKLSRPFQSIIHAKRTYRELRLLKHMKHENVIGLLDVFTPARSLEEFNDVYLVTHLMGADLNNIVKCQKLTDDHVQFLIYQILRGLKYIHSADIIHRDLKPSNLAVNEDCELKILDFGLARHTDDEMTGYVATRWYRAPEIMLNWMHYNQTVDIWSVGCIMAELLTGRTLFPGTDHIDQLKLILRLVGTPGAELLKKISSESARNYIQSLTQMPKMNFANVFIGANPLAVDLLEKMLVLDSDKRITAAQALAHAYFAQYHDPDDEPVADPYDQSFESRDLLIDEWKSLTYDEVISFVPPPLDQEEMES

Consider `CCOc1ccc2c(-c3ccnc(Nc4cccc(C(F)(F)F)c4)n3)cnn2n1`, for which the inhibition in [1] is 2.69%; in assay [2], -2.63%; in assay [3], 1.62%; in [4], 3.75%; in [5] it was 1.48%; in assay [6], 5.24%. For the same compound, the inhibition was 2.69% in [7]; 1.99% in [8]; 0.75% in [9]; 0.81% in assay [10]; 0.81% in [11]; -3.06% in assay [12]. The inhibition in assay [13] is -3.22%; in assay [14], 2.25%; in [15] it was 3.21%; in [16], -0.36%; in assay [17], 0.32%; in assay [18], -2.42%. In addition, the results for the inhibition in assay [19] and in [20] were -0.91% and 0.68%, respectively.
In the case of `Cc1ccc(O)cc1Nc1ccnc2cc(-c3ccccn3)ccc12`, the inhibition in [1] was 4.04%; in assay [2], 1.4%; in assay [3], 0.54%; in [4], 13.9%; in [5], 58.8%; in [6], 4.81%. For the same compound, the inhibition was 9.25% in [7]; 5.51% in [8]; 2.99% in [9]; 1.52% in [10]; 3% in assay [11]; -1.63% in assay [12]. Moreover, the inhibition is -2.47% in assay [13]; 2.72% in [14]; 7.92% in assay [15]; 2.39% in [16]; 15.8% in assay [17]; -2.37% in assay [18]. The inhibition in assay [19] is -0.81%; in assay [20], 0%.
As for `N#Cc1c(NC(=O)c2ccc(F)cc2)sc2c1CCCC2`, the inhibition in [1] is -0.36%; in assay [2], -1.54%; in assay [3] it was 0.88%; in [4], -0.55%; in assay [5], 3.42%; in [6], 1.36%. The inhibition is -0.91% in assay [7]; -0.62% in [8]; 0.84% in [9]; 0.35% in assay [10]; 0.08% in assay [11]; -1.47% in [12]. In addition, the inhibition in assay [13] is -1.93%; in assay [14], 1.06%; in assay [15] it was 0.48%; in [16] it was 1.32%; in [17], -1.48%; in [18], -4.06%. Moreover, the inhibition is 1.29% in assay [19] and -0.62% in assay [20].
`COc1ccc(CNC(=O)c2ccc(-c3cc(-c4nnc(C)o4)ccc3C)cc2)cc1`: the inhibition in assay [1] turned out to be 1.53%; in assay [2], 2.42%; in [3], 6.02%; in [4] it was 19.4%; in assay [5], 66.6%; in [6], 10.1%. Also, the inhibition in assay [7] came to 46.3%; in [8], 1.25%; in assay [9], 2.3%; in [10], 0.94%; in assay [11], 2.59%; in assay [12] it was 2.79%. The inhibition in [13] is 9.14%; in [14], 0.29%; in assay [15], -1.87%; in assay [16], -0.28%; in [17], -2.1%; in assay [18], 3.82%. In addition, the inhibition came out at 0.88% in assay [19] and 1.51% in assay [20].
Consider `CCn1cc(-c2ccnc3[nH]ccc23)c(-c2cccc(NC(=O)Nc3ccc(OCc4ccccc4)cc3)c2)n1`, for which the inhibition in assay [1] was 0.79%; in [2] it was -1.98%; in [3] it was -1.89%; in assay [4] it was 0.81%; in assay [5], 1.53%; in [6] it was 5.07%. The inhibition in assay [7] is 3.29%; in [8], -0.53%; in [9], -2.06%; in assay [10], -1.09%; in assay [11] it was -0.76%; in assay [12], -3.33%. Further, the inhibition in assay [13] is -4.16%; in [14] it was -0.66%; in assay [15], 0.08%; in assay [16], -0.3%; in assay [17], 1.17%; in assay [18], 2.47%. Moreover, the figures for the inhibition in assay [19] and in assay [20] were -1.05% and -0.21%, respectively.
Take `CC(=O)NCc1cccc(C#Cc2cncnc2Nc2ccc(OCc3cccc(F)c3)c(Cl)c2)c1`: the inhibition in assay [1] is 2.72%; in assay [2], -1.32%; in assay [3] it was -1.8%; in assay [4] it was 1.05%; in [5], -0.7%; in assay [6], 1.26%. The inhibition in assay [7] was -0.84%; in assay [8], -3.33%; in assay [9], 0.78%; in [10], 0.11%; in [11] it was 1.37%; in assay [12] it was -0.72%. For the same compound, the inhibition is -2.28% in assay [13]; -1.17% in [14]; 0.49% in assay [15]; -1.34% in assay [16]; -0.33% in assay [17]; -4.32% in assay [18]. Further, the inhibition in [19] was -2.4%; in assay [20] it was 2.94%.
For `COc1ccc(-c2cc(-c3c[nH]nc3-c3ccccn3)ccn2)cc1`, the inhibition is 8.82% in [1]; -0.83% in assay [2]; 0.75% in [3]; 7.92% in assay [4]; 37.2% in [5]; 4.7% in [6]. Moreover, the inhibition in assay [7] is 14.1%; in assay [8], 2.12%; in assay [9], 4.1%; in [10], 4.31%; in assay [11], 2.33%; in assay [12], -1.02%. The inhibition is 2.7% in assay [13]; 3.47% in assay [14]; 1.91% in assay [15]; -0.37% in assay [16]; 0.72% in [17]; 2.38% in assay [18]. The inhibition came out at 2.14% in assay [19] and 1.57% in [20].
For the compound `COc1cccc(-n2ncc3c(N/N=C/c4ccc(F)cc4)ncnc32)c1`, the inhibition in assay [1] was 3.8%; in assay [2], -0.53%; in assay [3] it was 1.02%; in assay [4] it was 2.2%; in [5], 7.4%; in assay [6], 4.13%. For the same compound, the inhibition in assay [7] was 6.02%; in [8], 6.87%; in [9], 6.81%; in assay [10] it was -0.23%; in [11], 1.41%; in assay [12], -0.75%. Besides, the inhibition in assay [13] was 2.6%; in assay [14] it was 3.46%; in assay [15], 19.1%; in [16], 0.55%; in [17], 17.3%; in assay [18] it was -4.22%. Besides, the inhibition was -5.29% in assay [19] and 2.72% in assay [20].

Broadly, the inhibition is the relative decrease from the control value, in per cent.

For the origin of these results see ChEMBL document CHEMBL1961873, “Compounds: GSK PKIS; Assays: Nanosyn kinase panel” (2012).
